Assay results reported in PubChem BioAssay (NCATS).
Results filed as inconclusive are left out. Active and inactive are the calls of the source. Calls follow the shape of the dose curve; as a rule, active = well fitted curve in the direction sought with a large enough effect; inconclusive = small, poorly fitted or top-dose-only effect, or another doubt; inactive = no such curve, though single readings can be large; an effect the other way counts as inactive or inconclusive.

Test: qHTS of pediatric cancer cell lines to identify multiple opportunities for drug repurposing: Confirmatory screen for MG 63 (6-TG R) cells (AID 1347119); also: nearly all actives have a fitted effect of over 55% in size;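 as to activity change, negative = cytotoxicity: plate controls were DMSO neutral control for no effect and bortezomib for full effect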
Conditions: MG-63 (6-TG resistant) osteosarcoma viability; series mostly up to 45.9 µM; activity change, negative = cytotoxicity: at the top concentration
Procedure, shortened: (§1)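 Viability after 48 h compound treatment at 37C, 500-1,000 cells/well, read as ATP luminescence with CellTiter-Glo. Primary screens used 11-point (MIPE, 0.78 nM-46 µM) or 8-point (NPC, 0.59 nM-46 µM) final concentrations; follow-up screens used 11-point dilutions.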
Potency is read from the fitted curve at half-maximal effect.

Row | SMILES | activity change, negative = cytotoxicity | Potency
1 | Clc1ccc2nsnc2c1NC1=NCCN1 | -9.86% (inactive) | 
2 | CCC1(c2ccccc2)C(=O)NCNC1=O | -2.85% (inactive) | 
3 | O=C1c2c(O)ccc(O)c2C(=O)c2c(NCCNCCO)ccc(NCCNCCO)c21 |  | 414 nM (active)
4 | CC(C)Cc1ccc(C(C)C(=O)O)cc1 (stereo not given) | -3.03% (inactive) | 
5 | CN(Cc1cnc2nc(N)nc(N)c2n1)c1ccc(C(=O)N[C@@H](CCC(=O)O)C(=O)O)cc1 | 7.35% (inactive) | 
6 | COc1cc2c(c(OC)c1OC)-c1ccc(OC)c(=O)cc1[C@@H](NC(C)=O)CC2 |  | 100 nM (active)
7 | CC(CCc1ccc(O)cc1)NCCc1ccc(O)c(O)c1 (stereo not given) | 7.9% (inactive) | 
8 | NC(=O)NO | -11.3% (inactive) | 
9 | CCCCc1oc2ccccc2c1C(=O)c1cc(I)c(OCCN(CC)CC)c(I)c1 |  | 39800 nM (active)
10 | CS(=O)(=O)Nc1ccc([N+](=O)[O-])cc1Oc1ccccc1 |  | 16500 nM (active)
11 | O=C(Nc1ccc([N+](=O)[O-])cc1Cl)c1cc(Cl)ccc1O |  | 1620 nM (active)
12 | COC(=O)Nc1nc2ccc(C(=O)c3cccs3)cc2[nH]1 |  | 147 nM (active)
13 | CC[C@@]1(O)C(=O)OCc2c1cc1n(c2=O)Cc2cc3c(CN(C)C)c(O)ccc3nc2-1 |  | 329 nM (active)
14 | CC#C[C@]1(O)CC[C@H]2[C@@H]3CCC4=CC(=O)CCC4=C3[C@@H](c3ccc(N(C)C)cc3)C[C@@]21C | -20.3% (inactive) | 

Test: qHTS of pediatric cancer cell lines to identify multiple opportunities for drug repurposing: Confirmatory screen for control Hh wild type fibroblast cells (AID 1347121); also: nearly all actives have a fitted effect of over 70% in size;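 as to activity, negative = cytotoxic: plate controls were DMSO for no effect and bortezomib for full effect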
Conditions: viability qHTS; series mostly up to 45.9 µM; activity, negative = cytotoxic: at the top concentration
Procedure, shortened: as §1

Row | SMILES | activity, negative = cytotoxic | Potency
15 | Clc1ccc2nsnc2c1NC1=NCCN1 | -7.16% (inactive) | 
16 | CCC1(c2ccccc2)C(=O)NCNC1=O | -1.21% (inactive) | 
17 | O=C1c2c(O)ccc(O)c2C(=O)c2c(NCCNCCO)ccc(NCCNCCO)c21 |  | 14700 nM (active)
18 | CC(C)Cc1ccc(C(C)C(=O)O)cc1 (stereo not given) | 3.64% (inactive) | 
19 | CN(Cc1cnc2nc(N)nc(N)c2n1)c1ccc(C(=O)N[C@@H](CCC(=O)O)C(=O)O)cc1 | 10.3% (inactive) | 
20 | CN1CCN(CCCN2c3ccccc3Sc3ccc(Cl)cc32)CC1 | -18.1% (inactive) | 
21 | COc1cc2c(c(OC)c1OC)-c1ccc(OC)c(=O)cc1[C@@H](NC(C)=O)CC2 | -19.4% [at 367 µM] (inactive) | 
22 | CC(CCc1ccc(O)cc1)NCCc1ccc(O)c(O)c1 (stereo not given) | 3.37% (inactive) | 
23 | NC(=O)NO | -1.08% (inactive) | 
24 | CCCCc1oc2ccccc2c1C(=O)c1cc(I)c(OCCN(CC)CC)c(I)c1 |  | 70800 nM (active)
25 | CS(=O)(=O)Nc1ccc([N+](=O)[O-])cc1Oc1ccccc1 | 0.173% (inactive) | 
26 | CN(C)CCCN1c2ccccc2CCc2ccc(Cl)cc21 | -3.34% (inactive) | 
27 | NC12CC3CC(CC(C3)C1)C2 | 3.91% (inactive) | 
28 | O=C(Nc1ccc([N+](=O)[O-])cc1Cl)c1cc(Cl)ccc1O |  | 3620 nM (active)
29 | COC(=O)Nc1nc2ccc(C(=O)c3cccs3)cc2[nH]1 | -5.45% (inactive) | 
30 | CC(C)C(=O)Nc1ccc([N+](=O)[O-])c(C(F)(F)F)c1 | 12.4% (inactive) | 
31 | O=C(c1ccc(OCCN2CCCCC2)cc1)c1c(-c2ccc(O)cc2)sc2cc(O)ccc12 | -7.85% (inactive) | 
32 | Clc1ccc(C(c2ccccc2Cl)C(Cl)Cl)cc1 (stereo not given) | 12.2% (inactive) | 
33 | CC[C@@]1(O)C(=O)OCc2c1cc1n(c2=O)Cc2cc3c(CN(C)C)c(O)ccc3nc2-1 | -20.4% (inactive) | 
34 | CC(C)NCC(O)c1ccc(O)c(O)c1 (stereo not given) | 5.79% (inactive) | 
35 | CC#C[C@]1(O)CC[C@H]2[C@@H]3CCC4=CC(=O)CCC4=C3[C@@H](c3ccc(N(C)C)cc3)C[C@@]21C | -4.99% (inactive) | 
